The values that follow come from PubChem BioAssay (NCATS).

Inconclusive results are not listed. Values without a mark were called inactive. Calls of active or inactive are those of the source. Calls come from the whole dose curve; as a rule, active = well fitted inhibition curve with a large enough effect; inconclusive = small, poorly fitted or top-dose-only effect; inactive = flat fitted curve, though single readings scatter.

This assay can be described thus: Cytometry Cell-Based qHTS for Inhibitors of the mTORC1 Signaling Pathway in MEF cells (AID 2668).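 Note: Tsc2-/- p53-/- mouse embryonic fibroblasts stably re-expressing wild-type Tsc2; percent cells positive for phospho-rpS6 Ser235/236 relative to propidium iodide stain.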 To be noted: mTORC1 pathway readout; series mostly up to 38.3 µM; activity change, negative = inhibition: at the top concentration. An excerpt: NIH Molecular Libraries Probe Production Centers Network [MLPCN]
NIH Chemical Genomics Center [NCGC]
Assay Submitter (PI): Blenis, John; Hoffman, Greg; Harvard University
NCGC Assay Overview: The mammalian target of rapamycin (mTOR) is an intracellular serine/threonine kinase Aberrant regulation of mTOR signaling plays a causative role in a number of human diseases, including cancer, benign tumors such as lymphangioleiomyomatosis (LAM) and Tuberous Sclerosis Complex (TSC), and metabolic diseases such as diabetes and obesity. This project aims to identify inhibitors of ribosomal protein S6 (rpS6) phosphorylation. The phosphorylation of rpS6 is a key event downstream of mTOR activation. The assay uses a phospho-specific antibody of phospho-rpS6 to detect inhibitors of mTOR activation. Mutations in the Tsc1 and Tsc2 genes are the underlying genetic lesions responsible for TSC, causing constitutive activation of the mTORC1 pathway and leading to profound effects on cell metabolism. Aberrant metabolism in cancer has recently received significant attention as a target to develop therapeutic agents in the treatment of cancer.1 As Tsc2-/- cells have lost the ability to respond to energy and growth factor deprivation, these cells are unable to properly down regulate cellular biosynthetic processes in response to metabolic stress, and are thus extremely sensitive to glucose deprivation-induced death.2 A central goal of this project is to explore the unique cell survival and metabolic properties of cells with Tsc1 or Tsc2 by screening for compounds that selectively target the Tsc2-/- MEFs by screening both Tsc2-/- and WT MEF cell lines. We hope to better understand these aspects of TSC physiology in order to exploit them for therapeutic benefit.
NCGC Acumen Assay Protocol:
For quantitative high throughput analysis of mTORC1 signaling, we developed a cell-based assay for immuno-fluorescence based detection of rpS6 phosphorylation on the Acumen Explorer that will be used a platform for the primary small molecule screen. Mouse embryonic fibroblasts (MEFs) are cultured in 1536-well plates using DMEM + 10% FBS. Twenty-four hrs after plating, test compounds (solubilized in DMSO) are delivered and incubated with the cells for 24 hrs at 37 degree Celsius. Following the incubation, media with compound is aspirated and the cells are fixed in 4% paraformaldehyde (PFA) containing PBS + 0.2% TX-100. Next, PFA is aspirated, cells are washed two times with PBS plus 0.2% TX-100 and the cells are blocked for 1 hr at room temperature (blocking buffer: LiCOR Blocking Buffer plus 0.2% TX-100). This is followed by aspiration and staining with Alexa-488 conjugated-phospho-rpS6 Ser235/236 antibody for 2 hours at room temperature (Cell Signaling Technology # 4803, 1:50 dilution in blocking buffer). Cells are washed two times with PBS plus 0.2% TX-100, and stained with 10 uM propidium iodide (PI) for 20-25 minutes for cell number measurement (1:500 dilution of Hoescht staining is also added for IN Cell imaging). The plates are scanned on the Acumen Explorer laser scanning instrument (TTP Labtech) using the 488nm laser for simultaneous excitation of the Alexa-488 and PI. The fluorescence emission from the Alexa-488 conjugated rpS6 phospho-235/236 antibody staining is selected using a […] band pass filter. Fluorescence emission from the PI stain is selected using a 575-640 nm band pass filter. The normalized phospho-S6 staining is calculated as the ratio of the integrated Alexa 488 intensity divided by the integrated PI intensity for the single concentration rapamycin control (7.5 nM) and DMSO columns. […] Inhibition of the pathway is defined based on the normalized phospho-S6 intensity in rapamycin treated cells. […]
In general terms: In qHTS, concentration-response curves come from the screen itself.
Take `CCN(CC)CCCC(C)Nc1ccnc2cc(Cl)ccc12` (stereo not given): the “activity change, negative = inhibition” value is 6.39%.
In the case of `Cc1ccc(N(CC2=NCCN2)c2cccc(O)c2)cc1`, the “activity change, negative = inhibition” value was -19.9%.
With `Nc1nc2ccc(OC(F)(F)F)cc2s1`, the “activity change, negative = inhibition” value is -6.5%.
For `CNC[C@H](O)c1cccc(O)c1`, the “activity change, negative = inhibition” value was 3.33%.
Same read-out and setting: the result for `Cc1cnc(NC(=O)C2=C(O)c3ccccc3S(=O)(=O)N2C)s1` reads 6.04%.
As for `CC(C)(C)NCC(O)c1ccc(O)c(CO)c1` (stereo not given), the outcome was inactive.
For the compound `O=C1CCC(N2C(=O)c3ccccc3C2=O)C(=O)N1` (stereo not given), the “activity change, negative = inhibition” value was 0.733%.
As for `Nc1nc2c(ncn2COCCO)c(=O)[nH]1`, the “activity change, negative = inhibition” value was 1.43%.
As to `NS(=O)(=O)c1cc2c(cc1Cl)NC=NS2(=O)=O`, the “activity change, negative = inhibition” value was 8.15%.
Take `CC(C)NCC(O)COc1ccc(COCCOC(C)C)cc1` (stereo not given): the “activity change, negative = inhibition” value was 3.46%.
As to `Oc1ccc(C2CNCCc3c2cc(O)c(O)c3Cl)cc1` (stereo not given), the “activity change, negative = inhibition” value was -2.3%.
`CC(C)C[C@H](NC(=O)[C@@H](O)[C@H](N)Cc1ccccc1)C(=O)O`: the “activity change, negative = inhibition” value is 7.45%.
For the compound `N=c1nc(N2CCCCC2)cc(N)n1O`, the “activity change, negative = inhibition” value was 6.84%.
As for `C[C@]12CCC(=O)C=C1CC[C@@H]1[C@@H]2[C@@H](O)C[C@@]2(C)[C@H]1CC[C@]2(O)C(=O)CO`, the “activity change, negative = inhibition” value is 0%.
Still for that read-out and setting: under `CCC(C)N(C)C(=O)c1cc2ccccc2c(-c2ccccc2Cl)n1` (stereo not given) stands 1.26%; under `NC(=O)c1cnccn1`, 4.73%.
The same measure, in the same setting: the result for `O=NN(CCCl)C(=O)NCCCl` reads -4.28%; that for `CCCCNc1cc(C(=O)O)cc(S(N)(=O)=O)c1Oc1ccccc1`, -5.01%; that for `OC(CCN1CCCCC1)(c1ccccc1)C1CC2C=CC1C2` (stereo not given), 5.63%.
For `CC(C[N+](C)(C)C)OC(N)=O` (stereo not given), the “activity change, negative = inhibition” value was 7.53%.
Consider `c1ccc([C@H]2CN3CCSC3=N2)cc1`, for which the “activity change, negative = inhibition” value is 4.57%.
As for `O=c1[nH]cnc2[nH]ncc12`, the “activity change, negative = inhibition” value was 4.92%.
The same measure, in the same setting: the result for `Cc1oncc1C(=O)Nc1ccc(C(F)(F)F)cc1` reads -24.7%.
For `Cc1[nH]c(=O)c(C#N)cc1-c1ccncc1`, the “activity change, negative = inhibition” value was 9.53%.
Turning to `CCCC(CCC)C(=O)O`, the “activity change, negative = inhibition” value is -2.17%.
`CCOC(=O)C1=C[C@]2(CC)CCCN3CCc4c(n1c1ccccc41)[C@@H]32`: the “activity change, negative = inhibition” value is 3.93%.
Take `NCCCC(N)(C(=O)O)C(F)F` (stereo not given): the “activity change, negative = inhibition” value is 7.02%.
For `Nc1ccc(S(=O)(=O)Nc2ccnn2-c2ccccc2)cc1`, the “activity change, negative = inhibition” value was -2.8%.
Consider `CC(C)(Sc1ccc(CCN(CCCCC2CCCCC2)C(=O)NC2CCCCC2)cc1)C(=O)O`, for which the “activity change, negative = inhibition” value is -1.55%.
With `Cc1ccccc1C(OCCN(C)C)c1ccccc1` (stereo not given), the “activity change, negative = inhibition” value was 1.04%.
Take `Cn1cnc([N+](=O)[O-])c1Sc1ncnc2nc[nH]c12`: the “activity change, negative = inhibition” value is 10.9%.
Still for that read-out and setting: the result for `CC(=O)Oc1ccccc1C(=O)O` reads 10.2%; that for `Cc1[nH]c(=O)c(C#N)cc1-c1ccc2nccn2c1`, -9.09%; that for `NNCCc1ccccc1`, -9.05%.
Same read-out and setting: the result for `Cc1cn[nH]c1` reads -2.37%.
With `CCn1cc(C(=O)O)c(=O)c2cc(F)c(N3CCNC(C)C3)c(F)c21` (stereo not given), the “activity change, negative = inhibition” value is 4.93%.
The same measure, in the same setting: the result for `C1COC(NC(C2CC2)C2CC2)=N1` reads 1.07%.
Turning to `Nc1ncnc2nc(-c3ccc(N4CCOCC4)nc3)cc(-c3cccc(Br)c3)c12`, the “activity change, negative = inhibition” value is -2.78%.
Turning to `O=c1n(CCCN2CCN(c3cccc(Cl)c3)CC2)nc2ccccn12`, the “activity change, negative = inhibition” value is 5.1%.
Regarding `O=C1CCc2cc(OCCCCc3nnnn3C3CCCCC3)ccc2N1`, the “activity change, negative = inhibition” value was -4.59%.
